# Source: PubChem BioAssay (NCI)
# Compounds without any hit were thinned out: in the full panel of roughly 83,000, 20% have a hit.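 Activity criterion: percent growth below 10, measured after cells in 96-well plates were exposed to a single compound concentration for 48 hours.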 Unmarked numbers belong to inactive results. Calls of active or inactive are those of the source.
# How the values were obtained:
# Assay in all cases: NCI-60 one-dose screen, 48 h (100 = growth as untreated, 0 = no growth, -100 = all killed)
# Conditions in all cases: 10 µM unless noted
# NCI-H23 lung = system: NCI-H23 lung
# NCI-H322M lung = system: NCI-H322M lung
# HOP-62 NSCLC = system: HOP-62 NSCLC
# NCI-H460 lung = system: NCI-H460 lung
# HOP-92 NSCLC = system: HOP-92 NSCLC
# NCI-H522 lung = system: NCI-H522 lung
# A549/ATCC NSCLC = system: A549/ATCC NSCLC
# 786-0 renal = system: 786-0 renal
# COLO 205 colon = system: COLO 205 colon
# DU-145 prostate = system: DU-145 prostate
Compound,growth (NCI-H23 lung),growth (NCI-H322M lung),growth (HOP-62 NSCLC),growth (NCI-H460 lung),growth (HOP-92 NSCLC),growth (NCI-H522 lung),growth (A549/ATCC NSCLC),growth (786-0 renal),growth (COLO 205 colon),growth (DU-145 prostate)
CCOc1ccc(-c2nonc2NC(=O)c2cccc(C)c2)cc1OCC,78.9%,93.1%,96.9%,55.9%,-8.71% (active),84%,65.4%,73.9%,36.8%,80.5%
COc1cccc(C2=NN3C(C2)c2ccccc2OC3c2ccc(/C=C3\SC(=O)NC3=O)cc2)c1 (stereo not given),92.3%,97.8%,110%,101%,106%,87.8%,103%,95.6%,119%,106%
COc1ccc(S(=O)(=O)N(Cc2ccc3c(n2)C=CC(C)(C)O3)C2CCC2)cc1OC,-14.5% (active),-20.1% (active),1.37% (active),1.79% (active),-19.6% (active),-27.7% (active),-2.9% (active),-26.5% (active),0.159% (active),-8.1% (active)
O=Cc1c(OCc2cnnn2CC(=O)Nc2ccc(Br)cc2)ccc2ccccc12,86.4%,96.1%,97.7%,97.3%,85.7%,77.2%,91.6%,102%,106%,96.9%
NS(=O)(=O)c1ccc(CCN=C=S)cc1,32.7%,85.2%,101%,56.7%,23.4%,-69.8% (active),71.5%,20.8%,-36.7% (active),6.92% (active)
Cn1nc(C(F)(F)F)c(-c2ccc(Cl)c(C(F)(F)F)c2)c1-c1ccc(OCc2ccc(Cl)cc2)cc1O,-6.46% (active),18.1%,50.5%,6.25% (active),-22.4% (active),-13.7% (active),12.8%,28.4%,24.5%,19%
COc1cc(C(=O)Nc2ccc(-c3nc4ccccc4[nH]3)cc2)cc(OC)c1OC,72.6%,94.5%,42.5%,22.6%,56.4%,25%,45.8%,73.4%,44.6%,87.9%
Nc1ccc(-c2ccc(-c3ccccc3N)c3[nH]c4ccccc4c23)cc1,28.4%,41.4%,42.1%,16.1%,36.9%,46.4%,30.4%,46%,13.2%,10.2%
CC(C)(C)c1ccc(C2CC(=O)C3=C(C2)Nc2ccccc2N(C(=O)c2ccccc2Cl)C3c2ccc(F)cc2)cc1 (stereo not given),3.17% (active),-9.78% (active),25.3%,-0.748% (active),58.5%,14.7%,-3.2% (active),51.8%,-63.5% (active),37%
COC(=O)c1cc2c(n1Cc1ccccc1)-c1oncc1CCC2,81.5%,114%,72.9%,94.7%,75.3%,39.1%,49.3%,92.3%,55%,102%
O=C1c2ccccc2C(=O)c2c1ccc1[nH]c(CCl)nc21,15%,62.5%,25.3%,1.46% (active),32%,-31.5% (active),43.8%,28.9%,29.1%,17.1%
CCOC(=O)c1cnc2c(C)cccc2c1Nc1ccc(C(C)=O)cc1,32.1%,42.7%,-76.6% (active),-68.6% (active),-1.13% (active),-78.5% (active),-60.9% (active),8.84% (active),-91.5% (active),22%
C[n+]1c2ccccc2nc2ccc(NCCO)cc21,90.6%,88.8%,98.1%,86.8%,30.9%,92.2%,86.2%,80.8%,68.8%,97.2%
CC[C@H](C)[C@@H](C(=O)OC)n1cc(CNC(=O)[C@@H](Cc2ccccc2)NC(=O)OCc2ccccc2)nn1,104%,95.5%,103%,104%,96.4%,87.4%,87.2%,106%,122%,104%
CCN1CCN(c2cc(C)c3cc(NC(=O)c4ccc(OC)c(OC)c4)ccc3n2)CC1,58.2%,50.7%,50.7%,25.4%,56.4%,51.8%,33.3%,49%,11.9%,34.5%
CCCCc1c(CCC)c(=N)c2ccccc2n1C,99.2%,85.3%,78%,67.7%,48.2%,100%,69.8%,73.8%,70.5%,79.9%
O=C(/C=C/c1ccccn1)c1ccc(OCc2nnc(-c3ccc(Cl)cc3)o2)cc1,70%,52.7%,44.6%,42.4%,105%,63.7%,34.1%,-49.9% (active),-40.1% (active),23.8%
Cc1ccc(Cc2cnc(NC(=O)CN3C(=O)/C(=C\c4ccccc4)SC3=S)s2)cc1,103%,109%,109%,103%,113%,94.7%,103%,105%,116%,111%
CN(C)/C=C1\SC(=Nc2ccc(Cl)cc2)NC1=O,103%,108%,114%,102%,102%,95.8%,100%,99.8%,119%,108%
NC1(N2SC(S)=C3CCCC=C32)CCCCC1,105%,99.8%,101%,107%,96.6%,81.9%,100%,106%,107%,98.3%
O=C(Nc1ccc(C23CC4CC(CC(c5ccccc5)(C4)C2)C3)cc1)c1cccs1,71.4%,92.5%,119%,69.9%,86.5%,59.9%,72.9%,78.7%,91.4%,84.7%
CCOC(=O)C1(Cc2ccccc2)CCN(Cc2cccc(OC)c2O)CC1,18.3%,20.3%,12.9%,-13% (active),30.6%,17.1%,2.47% (active),6.33% (active),10.2%,10.8%
Cc1ccc2nc(NC(=O)CSC(=S)N3CCN(c4ccccc4)CC3)sc2c1,83.7%,92.9%,105%,112%,82.6%,-81.8% (active),94.6%,103%,116%,112%
O=C1OC(c2ccccc2)(c2ccccc2)c2ccsc21,113%,90.7%,117%,98.8%,87.1%,92.6%,101%,103%,121%,104%
COc1ccc(-c2nocc2-c2cccs2)cc1,105%,102%,101%,102%,86.6%,98.5%,99.3%,103%,115%,107%
O=C(Nc1ccc(Cl)cc1F)c1cc(F)ccc1O,1.46% (active),8.54% (active),-0.133% (active),4.1% (active),-7.2% (active),-25.1% (active),7.57% (active),3.03% (active),-1.76% (active),16.3%
CCN(CC)CCNC(=O)C(Cl)=C1C(Cl)=C(Cl)C(Cl)=C1Cl,55.9%,81.7%,75.5%,19.3%,53.8%,-14.7% (active),46.6%,90.1%,54.5%,48.4%
